TDP1 cell CPT = qHTS for Inhibitors of human tyrosyl-DNA phosphodiesterase 1 (TDP1): qHTS in cells in presence of CPT. chicken DT40 Tdp1-/-;hTDP1 cells + 20 nM CPT, ATP luminescence, 48 h. Potency, µM (series often up to 46.2 µM), inactives show at the top dose activity change, negative = growth inhibition, usual class: inhibitors. actives 12% (n = 420,000). AID 686979, 2013; note: potency is the fitted concentration of half-maximal effect; nearly all actives have a fitted effect of over 55% in size
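Chicken DT40 Tdp1-/- cells complemented with human TDP1, 400 cells/well, exposed to compounds plus 20 nM camptothecin for at least 48 h at 37 C; viability read as ATP content by CellTiter-Glo luminescence.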
IL1B secr inh = qHTS for Inhibitors of Inflammasome Signaling: IL-1-beta AlphaLISA Primary Screen; THP-1 LPS/ATP IL-1B secretion, AlphaLISA, 16 h; hits give low values; activity change, % at 57.5 µM; actives 4.7% (n = 360,000); AID 743279, 2014; in the data active = activity change below about -50%; inconclusive = mostly about -30% to -49%
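Secreted IL-1B measured by AlphaLISA bead assay after 16 h compound exposure of THP-1 cells; compounds (final up to 57.5 uM) added 1 h before LPS (250 ng/mL) and ATP (1.25 mM) stimulation; lower signal means less secretion.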
HT1080 IDH1KD tx = qHTS for induction of synthetic lethality in tumor cells producing 2HG: qHTS for the HT-1080-IDH1KD cell line; Potency, µM (highest dose often 46.1 µM), for inactives: at the top dose activity, negative = toxicity, actives largely listed as cytotoxic; actives 2% (n = 360,000); HT-1080 IDH1 knockdown viability, ATP luminescence, 48 h;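 note: potency is the fitted concentration of half-maximal effect; 0% = DMSO wells and -100% = cell-free medium wells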
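% activity derives from luminescence (CellTiter-Glo), normalised to DMSO and no-cell wells. HT-1080-IDH1KD cells, 750/well, had 48 h compound exposure at 37 °C.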
HT1080NT lethal = qHTS for induction of synthetic lethality in tumor cells producing 2HG: qHTS for the HT-1080-NT fibrosarcoma cell line | actives 1.6% (n = 360,000) | AID 686970, 2013 | Potency, µM (doses to about 46.1 µM), for the others: at the highest dose activity, negative = less viability, hits mostly cytotoxic | HT-1080-NT fibrosarcoma viability, CellTiter-Glo ATP luminescence, 48 h;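 note: NT is the 2HG producing partner of a matched IDH1 knockdown line; potency is the fitted concentration of half-maximal effect; 0% = DMSO-treated cells and -100% = media-only wells without cells; nearly all actives have a fitted effect of over 55% in size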
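Viability by CellTiter-Glo luminescence after 48 h compound exposure at 37C of HT-1080-NT cells (750/well, RPMI, 5% FBS). % activity scaled between DMSO wells and medium-only wells, then curve-fitted and categorized by curve class.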
TDP1 cell noCPT = qHTS for Inhibitors of human tyrosyl-DNA phosphodiesterase 1 (TDP1): qHTS in cells in absence of CPT; Potency, µM (highest dose often 46.2 µM), without a hit: top-dose activity change, negative = growth inhibition, hits mostly inhibitors; actives 15% (n = 420,000); DT40 Tdp1-/- hTDP1 cells, no CPT, ATP luminescence, 48 h; note: potency is the fitted concentration of half-maximal effect; nearly all actives have a fitted effect of over 55% in size
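Luminescent ATP content (CellTiter-Glo) served as the growth readout. Knockout chicken DT40 cells expressing human TDP1 were exposed to compounds without camptothecin for a minimum 48 hr at 37 °C.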
An asterisk follows results filed as active; [ ] = dose if it differs, or a comment. Rows were chosen to be rich in hits. Some 19% of all compounds tested hit in one or more screens of this group. Unless noted, calls come from the whole dose curve; as a rule, active = well fitted curve in the direction sought with a large enough effect; inconclusive = small, poorly fitted or top-dose-only effect, or another doubt; inactive = no such curve, though single readings can be large; an effect the other way counts as inactive or inconclusive. Unless noted, % is set by controls: 0 for no effect and ±100 for the full control effect.

CCc1cc(C(=O)Nc2cc(Cl)ccc2N2CCN(C)CC2)sc1C was read as TDP1 cell CPT inconclusive, IL1B secr inh -10, HT1080 IDH1KD tx -1%, HT1080NT lethal -4% and TDP1 cell noCPT 23µM*.
For CCOC(=O)c1ccc(-c2c(-c3ccc(OC)cc3)oc(=O)c3cc(OC)c(OC)cc23)cc1F the results were TDP1 cell CPT 21µM*, IL1B secr inh 15, HT1080 IDH1KD tx 11%, HT1080NT lethal 10% and TDP1 cell noCPT 10µM*.
`CC(=O)c1ccc(NC(=O)c2ncn(-c3ccccc3)n2)cc1` gave TDP1 cell CPT inconclusive and TDP1 cell noCPT -17%.
COc1ccc2nc(N(Cc3cccnc3)C(C)=O)sc2c1 was read as TDP1 cell CPT -7% and TDP1 cell noCPT 4%.
CN(C)c1ccc(-c2ccnc3c2CC(C)(C(=O)NCC2CC2)O3)cc1 (centres undefined) was read as TDP1 cell CPT 5.2µM*, IL1B secr inh 20, HT1080 IDH1KD tx 1%, HT1080NT lethal 10% and TDP1 cell noCPT 5.2µM*.
`Cc1ccc(CN2C(=O)C(F)(F)Oc3ccccc32)cc1` gave TDP1 cell CPT 11%, IL1B secr inh 16, HT1080 IDH1KD tx 1%, HT1080NT lethal -16% and TDP1 cell noCPT 1%.
For COc1ccc(CNc2nc(-c3ccc(N(C)C)cc3)nc3ccccc23)c(OC)c1 the results were TDP1 cell CPT 4.1µM* and TDP1 cell noCPT 4.1µM*.
For Cn1c2c(c3cnc4cc(Cl)ccc4c31)CN(Cc1ccc(Cl)cc1)CC2 the results were TDP1 cell CPT 7.9µM* and TDP1 cell noCPT 7.1µM*.
Screening Cc1ccc(F)cc1NC(=O)Cn1c(=O)nc(-c2ccccc2F)c2cc(Cl)ccc21 returned TDP1 cell CPT -29% and TDP1 cell noCPT inconclusive.
COc1cc(NC(=O)c2ccccc2-c2ccccc2)cc(OC)c1 was read as TDP1 cell CPT inconclusive, IL1B secr inh -9, HT1080 IDH1KD tx 2%, HT1080NT lethal 5% and TDP1 cell noCPT inconclusive.
CCOc1ccccc1Nc1ccc2cc(S(=O)(=O)N3CCCCC3)ccc2n1 was read as TDP1 cell CPT inconclusive and TDP1 cell noCPT 18µM*.
CCc1ccc(-n2c(N3CCN(c4cccc(Cl)c4)CC3)nc3ccccc3c2=O)cc1 was read as TDP1 cell CPT 6.5µM* and TDP1 cell noCPT 8.2µM*.
Screening Cc1ccc2cc(C#N)c(SCc3nnc(-c4ccccc4[N+](=O)[O-])o3)nc2c1 returned TDP1 cell CPT inconclusive, IL1B secr inh -8, HT1080 IDH1KD tx 20%, HT1080NT lethal 19% and TDP1 cell noCPT 21µM*.
For Cc1cc(NCc2ccccn2)ccc1Br the results were TDP1 cell CPT inconclusive, IL1B secr inh -6, HT1080 IDH1KD tx 1%, HT1080NT lethal 8% and TDP1 cell noCPT inconclusive.
Cn1c(=O)c2c(nc(SCC(=O)Nc3ccc(F)cc3)n2Cc2ccccc2F)n(C)c1=O was read as TDP1 cell CPT -23% and TDP1 cell noCPT inconclusive.
For CCC(=O)N1c2ccc(C)cc2C2=NNC(=S)NC21O (centres undefined) the results were TDP1 cell CPT inconclusive, IL1B secr inh -3, HT1080 IDH1KD tx 14%, HT1080NT lethal 7% and TDP1 cell noCPT inconclusive.
Screening COCCn1c(SCc2ccc(Cl)cc2)nc2c1c(=O)[nH]c(=O)n2C returned TDP1 cell CPT 8%, IL1B secr inh 16, HT1080 IDH1KD tx inconclusive, HT1080NT lethal -24% and TDP1 cell noCPT inconclusive.
`COCc1cc(=O)[nH]c(/N=C(\N)Nc2cccc(C)c2)n1` gave TDP1 cell CPT -7%, IL1B secr inh -9, HT1080 IDH1KD tx -1%, HT1080NT lethal -4% and TDP1 cell noCPT 1%.
`COc1cc(NC(=O)c2cc(-c3cccc(OC)c3)n[nH]2)cc(OC)c1` gave TDP1 cell CPT 15µM* and TDP1 cell noCPT 21µM*.
CCOc1cc(CNc2ccc(N3CCCCC3)cc2)cc(Br)c1OCC(=O)NC(C)(C)C was read as TDP1 cell CPT inconclusive, IL1B secr inh -86*, HT1080 IDH1KD tx -5%, HT1080NT lethal -11% and TDP1 cell noCPT 16µM*.
COC(=O)C[C@@H]1C=C[C@H](NC(=O)Nc2ccc(F)cc2)[C@@H](CO)O1 was read as TDP1 cell CPT -3%, IL1B secr inh 17, HT1080 IDH1KD tx inconclusive, HT1080NT lethal 24% and TDP1 cell noCPT 7%.
For CC(=O)C1=C(c2ccccc2)NC(=O)NC1c1ccc(O)c(O)c1 (centres undefined) the results were TDP1 cell CPT 2%, IL1B secr inh 19, HT1080 IDH1KD tx 10%, HT1080NT lethal 14% and TDP1 cell noCPT -9%.
Nc1c(C(=O)Nc2cccc(F)c2)c2ccccn2c1C(=O)c1ccccc1 was read as TDP1 cell CPT -16% and TDP1 cell noCPT -21%.
O=C(c1ccc(CS(=O)c2ccccc2Cl)o1)N1CCN(c2ccccc2)CC1 (centres undefined) was read as TDP1 cell CPT 0.82µM*, IL1B secr inh 142, HT1080 IDH1KD tx 0.52µM*, HT1080NT lethal inconclusive and TDP1 cell noCPT 0.52µM*.
Screening Cc1cc(SCC(=O)NCc2ccc(F)cc2)nc(=O)[nH]1 returned TDP1 cell CPT 4% and TDP1 cell noCPT -4%.
